Laboratory results as given in PubChem BioAssay (NCI).
The panel holds about 83,000 compounds, 20% with a hit somewhere; the sample as a whole holds those more often.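 Percent growth is the endpoint: 0 to 100 indicates growth inhibition (40 means 60% inhibition), 0 means no net growth, and negative values indicate cell death.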 A number with no mark means an inactive call. Active and inactive are the calls of the source. The calls were made as follows: active = growth percent below 10; inactive = the rest.

What was measured:
Test in all cases: NCI-60 one-dose screen, 48 h (100 = growth as untreated, 0 = no growth, -100 = all killed)
Details in all cases: 10 µM unless noted
NCI-H23 lung = system: NCI-H23 lung
NCI-H226 lung = system: NCI-H226 lung
NCI-H322M lung = system: NCI-H322M lung
HOP-62 NSCLC = system: HOP-62 NSCLC
NCI-H460 lung = system: NCI-H460 lung
A549/ATCC NSCLC = system: A549/ATCC NSCLC
786-0 renal = system: 786-0 renal
COLO 205 colon = system: COLO 205 colon
DU-145 prostate = system: DU-145 prostate
NCI-H522 lung = system: NCI-H522 lung

Row | Structure (SMILES) | growth (NCI-H23 lung) | growth (NCI-H226 lung) | growth (NCI-H322M lung) | growth (HOP-62 NSCLC) | growth (NCI-H460 lung) | growth (A549/ATCC NSCLC) | growth (786-0 renal) | growth (COLO 205 colon) | growth (DU-145 prostate) | growth (NCI-H522 lung)
1 | CC1(C)OC(=O)C(=Cc2ccccc2Br)C(=O)O1 | 101% | 96.9% | 101% | 106% | 102% | 103% | 103% | 109% | 116% | 
2 | O=C1NCN(CCO)CN1 | 98.6% | 105% | 94.2% | 85.1% | 105% | 101% | 90.4% | 120% | 117% | 
3 | O=C(CSCC(=O)N/N=C/c1ccccc1O)N/N=C\c1ccccc1O | 40.8% | 39.4% | 15.7% | 25.3% | 14.2% | 38.1% | 5.14% (active) | 17.2% | 37.1% | 
4 | CCOC(=O)c1c2c(c(C)n1Cc1ccccc1)-c1nc(N)ncc1CC2 | 93.9% | 83.7% | 94.7% | 82.4% | 102% | 104% | 92% | 131% | 120% | 
5 | CC[C@@H]1OC(=O)[C@H](C)[C@@H](O[C@H]2C[C@@](C)(OC)[C@@H](O)[C@H](C)O2)[C@H](C)[C@@H](O[C@@H]2O[C@H](C)C[C@H](N(C)C)[C@H]2O)[C@](C)(O)C[C@@H](C)[C@@H]2N[C@@H](COCCOC)O[C@H]([C@H]2C)[C@]1(C)O | 94% | 110% | 96% | 107% | 117% | 100% | 95.8% | 98.7% | 100% | 
6 | CC/C(=C\c1ccc(N(C)C)cc1)c1ccncc1 | 63.3% | 74.8% | 94.6% | 46.6% | 14.3% | 43.5% | 54.6% | 36.1% | 85% | 
7 | CCC(CC)NCCCCCNc1cc(OC)cc2cccnc12 | 94.7% | 96.6% | 120% | 84.6% | 105% | 96.1% | 95% | 82.7% | 102% | 
8 | CCOC(=O)c1ccccc1OC(=O)NNc1ccccc1 | 100% | 88.8% | 58% | 70.6% | 30.5% | 74.1% | 44.6% | 76.2% | 82% | 
9 | CC(C)(C)c1ccc(C(O)CCCN2CCC(C(O)(c3ccccc3)c3ccccc3)CC2)cc1 (stereo not given) | 4.7% (active) | 57.5% | 53.8% | -79.5% (active) | -84.9% (active) | -39.8% (active) | -97.4% (active) | -86.9% (active) | -75.7% (active) | 
10 | C/C(=N\N1CC(=O)NC1=O)c1ccc([N+](=O)[O-])o1 | 101% | 106% | 121% | 120% | 94.6% | 97.3% | 103% | 108% | 98.8% | 
11 | ClC1=C(Cl)C(Cl)=C(Cl)C1=Cc1ccc(Cl)cc1 | 33.1% | 87.7% | 107% | 47.4% | -63.4% (active) |  | -43% (active) | 13.5% | -75.4% (active) | 
12 | NNC(=O)NO | 98.6% | 103% | 93% | 88.9% | 105% | 101% | 98.5% | 111% | 109% | 
13 | COc1ccc(/C=C2\NC(=S)NC2=O)cc1 | 113% | 100% | 95.2% | 83.5% | 104% | 107% | 109% | 88.2% | 118% | 
14 | Cc1cc(Cl)ccc1Nc1nc(C(F)(F)F)ccc1C(=O)NCC(=O)N/N=C/c1c(Cl)cccc1Cl | 74.6% | 89.5% | 80.9% | 102% | 80.7% | 44.9% | 94.9% | 87.3% | 49.9% | 
15 | O=C(O)c1ccc(NC(=O)c2ccc(Nc3ccnc(C(F)(F)F)c3)cc2)cc1 | 98.4% | 100% | 121% | 103% | 113% | 103% | 103% | 101% | 106% | 
16 | COc1c(O)cc2oc3cc(O)c(CC=C(C)C)c(O)c3c(=O)c2c1C/C=C(\C)CCC=C(C)C | 33.5% | 105% | 90.1% | 41.2% | 33.6% | 45.1% | 30.2% | 81.7% | 81.1% | 

Row | Structure (SMILES) | growth (NCI-H23 lung) | growth (NCI-H226 lung) | growth (NCI-H322M lung) | growth (HOP-62 NSCLC) | growth (NCI-H460 lung) | growth (A549/ATCC NSCLC) | growth (786-0 renal) | growth (COLO 205 colon) | growth (DU-145 prostate) | growth (NCI-H522 lung)
17 | Nc1ccc(C2=NN(c3ccccc3)C(c3ccc(Cl)cc3)C2)cc1 (stereo not given) | 92.8% | 90.9% | 88.2% | 87.2% | 99.4% | 83.1% | 78.4% | 101% | 81.7% | 
18 | Cc1cc(=O)n2n1-c1ccc(Cl)cc1NC(=O)C2 | 109% | 93.9% | 85.6% | 104% | 112% | 100% | 108% | 115% | 111% | 
19 | CC(C)C/C(=N\NC(=O)c1ccncc1)c1cc(Cl)ccc1O | 23.1% | 50.5% | 13.1% | 30.6% | 8.41% (active) | 20.8% | -1.16% (active) | 13.9% | 23.5% | 
20 | COc1ccc(-c2csc(NC(=O)c3cc(O)c(O)c(O)c3)n2)cc1 | 78.5% | 82.3% | 76.9% | 64.8% | 53.7% | 58.6% | 64.4% | 91.4% | 65.2% | 
21 | CC(C)[O-].CC(C)[O-].CN(CCN(C)Cc1cc(F)cc(F)c1[O-])Cc1cc(F)cc(F)c1[O-].[Ti+4] | 6.91% (active) | 25.6% | 0.494% (active) | -5.62% (active) | -27.8% (active) | 2.03% (active) | 19.1% | 1.34% (active) | 17.7% | 
22 | CCN1C(=O)c2ccc3c4c(ccc(c24)C1=O)C(=O)N(CCCNCc1ccccc1OC)C3=O | -42.7% (active) | -36.6% (active) |  | -36.8% (active) | -57.8% (active) | -58.1% (active) | -51.5% (active) | -81.5% (active) | -87.4% (active) | -87.1% (active)
23 | CCN1C2=C(SC(=S)C1=C1SC(C(=O)OC)=C(C(=O)OC)S1)SC(=Nc1ccc(OC)cc1)C2=O | -42.5% (active) | -66.7% (active) |  | -13.7% (active) | -47.5% (active) | 17.7% | -64.6% (active) | -3.6% (active) | -46.1% (active) | -15.2% (active)
24 | CC[N+](CC)(CCOCCOCC[N+](CC)(CC)Cc1ccc([N+](=O)[O-])cc1)Cc1ccc([N+](=O)[O-])cc1 | 99.2% | 91.7% | 117% | 76.4% | 96.8% |  | 109% | 106% | 119% | 
25 | O=C(NCCc1ccccc1)C1CCC(=O)N1Cc1ccc(Br)cc1 (stereo not given) | 104% | 95.1% |  | 93% | 102% | 79.1% | 105% | 108% | 109% | 67.1%
26 | Cc1ccsc1/C=C/C1=NCCCN1C | 97% | 100% |  | 100% | 116% | 99.7% | 92.5% | 101% | 112% | 91%
27 | COc1ccc(-c2nnc(COc3ccc(NC(=O)Nc4cc(C(F)(F)F)cc(C(F)(F)F)c4)cc3F)o2)cc1 | -11% (active) | 7.41% (active) |  | 12.3% | 4.82% (active) | 3.87% (active) | 16.2% | -40.7% (active) | 12.4% | -17.8% (active)
28 | COc1ccc(C2CC(c3ccc(OC)c(OC)c3)=NN2C(=O)c2cc(OC)c(OC)c(OC)c2)cc1 (stereo not given) | 46.6% | 51.9% |  | 34.8% | 6.07% (active) | 27.2% | 26.7% | 8.03% (active) | 11.6% | -35.9% (active)
29 | Cn1cc(-c2csc(-c3cn(C)c4ncccc34)n2)c2cccnc21 | 92.1% | 107% |  | 123% | 98.4% | 89.7% | 83.1% |  |  | 87.1%
30 | C/C(=C\CCc1ccsc1)CC/C=C(\C)CCCN1CCN(CCO)CC1 | 62.2% | 67.7% |  | 69.1% | 14.6% | 44.8% | 32.8% | -9.2% (active) | 76.4% | 71.5%
31 | c1ccc(N2CCN(c3nncc4ccccc34)CC2)nc1 | 105% | 98.1% |  | 102% | 108% | 100% | 104% | 106% | 99% | 99.4%
